Tested on: Vero E6 infected with SARS-CoV-2
Assay: inhibition of SARS-CoV-2 cytopathic effect; higher = more antiviral protection, active = above 15
Settings: 48 h

Measured: inhibition of SARS-CoV-2 cytopathic effect

C#CCN(C)Cc1ccccc1 [pargyline]
inactive: 1 nM 0% | 8.33 nM 0.65% | 100 nM -1.02% | 833.33 nM -1.01% | 10000 nM 2.9%

CCS(=O)(=O)c1cccc(-c2cc(C(=O)NC3CCN(C)CC3)c(C)c3[nH]c4ncc(C)cc4c23)c1
inactive: 1 nM 3.23% | 8.33 nM 0.63% | 100 nM 1.19% | 833.33 nM -0.44% | 10000 nM -2.17%

Cc1c(OCC(F)(F)F)ccnc1C[S+]([O-])c1nc2ccccc2[nH]1 (stereo not given) [lansoprazole]
inactive: 1 nM 3.22% | 8.33 nM 0.73% | 100 nM -0.31% | 833.33 nM -1.96% | 10000 nM -1.14%

O[C@@](Cc1nc(CC2(C(F)(F)F)CC2)c[nH]1)(c1ccc(-n2cccn2)cc1)C(F)(F)F
inactive: 1 nM 0.23% | 8.33 nM -0.02% | 100 nM 0.57% | 833.33 nM -0.43% | 10000 nM -2.55%

CN(C)CCCN1c2ccccc2Sc2ccc(Cl)cc21 [chlorpromazine]
inactive: 1 nM -0.39% | 8.33 nM 2.71% | 100 nM 1.5% | 833.33 nM 2.32% | 10000 nM 7.04%

COc1ccc(C2CNC(=O)C2)cc1OC1CCCC1 (stereo not given) [rolipram]
inactive: 1 nM 0.987% | 8.33 nM 0.267% | 100 nM -1.59% | 833.33 nM -0.223% | 10000 nM -5.08%

CC(C)C[C@H](NC(=O)CNC(=O)c1cc(Cl)ccc1Cl)B(O)O [ixazomib]
inactive: 1 nM -2.33% | 8.33 nM 2.02% | 100 nM 5.21% | 833.33 nM -11%
active: 10000 nM 22.9%

Cc1cc(C(=O)Nc2cccc(C(=O)Nc3cccc(C(F)(F)F)c3)c2)on1
inactive: 1 nM 0.37% | 8.33 nM 3.92% | 100 nM -2.18% | 833.33 nM -1.26% | 10000 nM -3.26%

CN[C@@H](C)C(=O)N[C@H](C(=O)N1CCC[C@H]1C(=O)N[C@H]1c2ccccc2C[C@H]1OCC#CC#CCO[C@@H]1Cc2ccccc2[C@@H]1NC(=O)[C@@H]1CCCN1C(=O)[C@@H](NC(=O)[C@H](C)NC)C1CCCCC1)C1CCCCC1
inactive: 1 nM 0.65% | 8.33 nM 4.06% | 100 nM 1.35% | 833.33 nM -6.56% | 10000 nM -3.86%

C/C(O)=C(\C#N)C(=O)Nc1cc(Br)ccc1Br
inactive: 1 nM 0.38% | 8.33 nM 0.96% | 100 nM -1.74% | 833.33 nM 2.02% | 10000 nM 1.5%

CC(C)NC[C@@H](O)c1ccc(O)c(O)c1 (racemic) [isoprenaline]
inactive: 1 nM 1.39% | 8.33 nM -0.18% | 100 nM -0.08% | 833.33 nM 0.77% | 10000 nM -2.47%

CCOc1ccc2nc(SCCN3CCOCC3)[nH]c2c1 [afobazole]
inactive: 1 nM 0.28% | 8.33 nM 0.47% | 100 nM -1.23% | 833.33 nM -0.04% | 10000 nM 1.56%

CO/N=C(\C(=O)N[C@@H]1C(=O)N2C(C(=O)[O-])=C(C[N+]3(C)CCCC3)CS[C@H]12)c1csc(N)n1 [cefepime]
inactive: 1 nM 0.86% | 8.33 nM 1.89% | 100 nM 2.66% | 833.33 nM 3.19% | 10000 nM 1.42%

OC[C@H]1O[C@@H](Oc2cc3c(O)cc(O)cc3[o+]c2-c2ccc(O)c(O)c2)[C@H](O)[C@@H](O)[C@@H]1O [kuromanin]
inactive: 1 nM -0.56% | 8.33 nM 0.72% | 100 nM -0.34% | 833.33 nM -2.36% | 10000 nM -4.26%

Cc1n[nH]c2ccc(-c3cncc(OC[C@@H](N)Cc4ccccc4)c3)cc12
inactive: 1 nM 1.18% | 8.33 nM 0.14% | 100 nM 4.58% | 833.33 nM 4.63% | 10000 nM -13.2%

OCc1c[nH]c2ccccc12 [indole-3-carbinol]
inactive: 1 nM -1.46% | 8.33 nM 0.47% | 100 nM -3.76% | 833.33 nM -0.69% | 10000 nM -14.3%

Nc1ccc(S(=O)(=O)Nc2ccccn2)cc1 [sulfapyridine]
inactive: 1 nM -1.16% | 8.33 nM 0.08% | 100 nM 0.38% | 833.33 nM -1.04% | 10000 nM -4.35%

COc1cc2c(CCNC(C)=O)c[nH]c2cc1Cl [6-chloromelatonin]
inactive: 1 nM 0.92% | 8.33 nM 0.78% | 100 nM -1.78% | 833.33 nM 4.57% | 10000 nM -13.2%

Source: the supplement of paper PMC13380429
